In PubChem BioAssay (EPA / NIEHS) one finds outcome and AC50 data, which are given here for 25 compounds.

A short description of experiment [1]: ATG_CRE_CIS: Attagene CIS-FACTORIAL HepG2 Assay for human cAMP Responsive Element (CRE) binding protein 3 (AID 2282926). To be noted: HepG2 CRE cis-reporter, Attagene multiplexed mRNA; actives raise or lower the signal. The method in brief:
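Endogenous transcription factor activity read via CRE-regulated reporter transcripts in transfected HepG2 cells. After 24 h exposure, RNA was reverse-transcribed, amplified, fluorescently labelled and sized by capillary electrophoresis; gain or loss fitted against DMSO.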

For experiment [2], the target named is CCAAT/enhancer-binding protein beta (Homo sapiens) (UniProt P17676). Briefly: ATG_C_EBP_CIS: Attagene CIS-FACTORIAL HepG2 Assay for human CCAAT/Enhancer Binding Protein (C/EBP) beta (AID 2282927). The note with it: HepG2 Attagene cis-factorial transcription factor reporter; actives raise or lower the signal. In short, it runs like this: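 Transiently transfected HepG2 (MRTU library, endogenous TF-driven promoters); 24 h dosing; total RNA → oligo(dT) RT → PCR → 6-FAM primer extension → HpaI digest → CE; fit bidirectionally vs DMSO.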
CCAAT/enhancer-binding protein beta (Homo sapiens), sequence (P17676 whole entry, looked up): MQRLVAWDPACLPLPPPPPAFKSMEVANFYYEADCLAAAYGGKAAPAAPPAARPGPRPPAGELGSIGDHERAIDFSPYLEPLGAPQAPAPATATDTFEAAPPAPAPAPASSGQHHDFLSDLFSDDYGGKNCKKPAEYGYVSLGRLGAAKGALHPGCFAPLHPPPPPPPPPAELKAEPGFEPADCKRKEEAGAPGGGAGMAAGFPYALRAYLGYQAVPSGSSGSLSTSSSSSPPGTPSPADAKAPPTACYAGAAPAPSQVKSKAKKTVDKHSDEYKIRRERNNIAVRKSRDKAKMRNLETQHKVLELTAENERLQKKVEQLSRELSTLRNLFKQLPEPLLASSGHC

Experiment [3] can be described thus: ATG_CMV_CIS: Attagene CIS-FACTORIAL HepG2 Assay for human CMV (Internal Marker) (AID 2282928).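 Also: endpoint acts as a background internal control marker rather than a target.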 To be noted: HepG2 CMV promoter reporter, transcription factor profiling; actives raise or lower the signal. The method in brief:
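Bidirectional fits against DMSO are applied to reporter mRNA, read by RT-PCR with capillary electrophoresis, from HepG2 cells exposed 24 h. The endpoint serves as an internal CMV background marker within the cis-factorial reporter panel.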

The nature of experiment [4]: ATG_DR4_LXR_CIS: Attagene CIS-FACTORIAL HepG2 Assay for human Liver X Receptor (LXR), DR4 submotif (AID 2282929). The note with it: HepG2 Attagene DR4 cis-reporter, mRNA transcription; AC50: actives raise or lower the signal unless noted; outcome: actives raise or lower the signal unless noted. In short, it runs like this: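 Measures endogenous transcription factor activity via a DR4-driven reporter transcript in human HepG2 cells. Compounds incubated 24 h; mRNA quantified by RT-PCR and capillary electrophoresis, analysed as gain or loss of signal versus DMSO.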

For experiment [5], the target named is Aryl hydrocarbon receptor (Homo sapiens) (UniProt P35869). Kind of experiment: ATG_Ahr_CIS: Attagene CIS-FACTORIAL HepG2 Assay for human Aryl Hydrocarbon Receptor (Ahr) (AID 2282930). The note with it: HepG2 AhR cis-factorial reporter transcription; actives raise or lower the signal. In short, it runs like this: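 Read-out: reporter mRNA quantified by RT-PCR with fluorescent primer extension and capillary electrophoresis. Human HepG2 liver cells carried transfected cis-promoter reporter units and were exposed to chemical for 24 h; gain or loss fitted relative to DMSO.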
Aryl hydrocarbon receptor (Homo sapiens), sequence (P35869 whole entry, looked up): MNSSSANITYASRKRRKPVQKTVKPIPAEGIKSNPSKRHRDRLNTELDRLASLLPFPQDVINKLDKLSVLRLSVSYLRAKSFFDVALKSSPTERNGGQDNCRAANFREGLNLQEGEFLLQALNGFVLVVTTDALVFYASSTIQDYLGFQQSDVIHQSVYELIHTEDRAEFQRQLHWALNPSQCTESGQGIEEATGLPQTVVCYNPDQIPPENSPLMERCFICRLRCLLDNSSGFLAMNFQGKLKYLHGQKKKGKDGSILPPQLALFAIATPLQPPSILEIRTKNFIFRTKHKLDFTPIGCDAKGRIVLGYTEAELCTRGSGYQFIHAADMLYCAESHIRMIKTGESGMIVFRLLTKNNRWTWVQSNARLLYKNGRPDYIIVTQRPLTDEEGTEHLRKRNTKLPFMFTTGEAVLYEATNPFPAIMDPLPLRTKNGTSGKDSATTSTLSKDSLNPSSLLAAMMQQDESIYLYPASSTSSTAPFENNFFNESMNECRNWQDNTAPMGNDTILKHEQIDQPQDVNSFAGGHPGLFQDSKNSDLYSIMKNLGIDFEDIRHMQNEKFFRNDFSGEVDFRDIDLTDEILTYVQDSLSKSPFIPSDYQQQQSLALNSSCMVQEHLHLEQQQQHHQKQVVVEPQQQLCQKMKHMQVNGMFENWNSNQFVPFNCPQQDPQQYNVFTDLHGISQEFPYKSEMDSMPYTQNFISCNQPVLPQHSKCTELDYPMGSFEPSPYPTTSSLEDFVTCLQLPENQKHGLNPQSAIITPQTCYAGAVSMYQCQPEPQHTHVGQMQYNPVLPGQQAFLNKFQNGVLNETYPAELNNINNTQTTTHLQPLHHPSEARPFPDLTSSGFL

Experiment [6] is described as follows: ATG_AP_1_CIS: Attagene CIS-FACTORIAL HepG2 Assay for human Activator Protein 1 (AP-1) (AID 2282931). The note with it: HepG2 Attagene cis-factorial AP-1 reporter mRNA; actives raise or lower the signal. In short, it runs like this:
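Bidirectional concentration-response fitting against DMSO controls. Underlying signal: reporter mRNA from cis-promoter constructs in transiently transfected HepG2, measured after 24 h by RT-PCR and capillary electrophoresis.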

Experiment [7] in a line: ATG_AP_2_CIS: Attagene CIS-FACTORIAL HepG2 Assay for human Activator Protein 2 (AP-2) (AID 2282932). To be noted: HepG2 AP-2 cis-reporter, Attagene transcription factor profiling; AC50: actives raise or lower the signal unless noted; outcome: actives raise or lower the signal unless noted. The method in brief: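 Liver-derived HepG2 line, cis-reporter system measuring endogenous factors; 24 h dosing; reporter mRNA detected by fluorescent RT-PCR and capillary electrophoresis.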

The nature of experiment [8]: ATG_BRE_CIS: Attagene CIS-FACTORIAL HepG2 Assay for human Bone Morphogenetic Protein (BMP) Response Element (BRE) (AID 2282933). To be noted: HepG2 BMP response element reporter, Attagene transcription factor profiling; actives raise or lower the signal. The method in brief: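 HepG2 cells transiently transfected with CIS reporter units (endogenous TF activity, BMP response element), dosed 24 h. Reporter mRNA quantified by RT-PCR, fluorescent labelling and capillary electrophoresis; bidirectional fit vs DMSO baseline.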

Experiment [9] concerns the target Retinoic acid receptor alpha (Homo sapiens) (UniProt P10276). Kind of experiment: ATG_DR5_RAR_CIS: Attagene CIS-FACTORIAL HepG2 Assay for human Retinoic Acid Receptor Alpha (RARE), DR5 submotif (AID 2282934).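 As to AC50: reporter responds to endogenous RAR alpha beta and gamma in HepG2 not RARA alone.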 The note with it: HepG2 Attagene cis-factorial RARE DR5 reporter, mRNA; actives raise or lower the signal. In short, it runs like this:
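Read-out: DR5-driven reporter transcript measured by RT-PCR, 6-FAM primer extension, HpaI digest and capillary electrophoresis. Human HepG2 liver cells carry transiently transfected cis-element reporter constructs; dosing lasts 24 h. Gain or loss of signal fitted against DMSO baseline.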

In experiment [10] the target is Transcription factor E2F1 (Homo sapiens) (UniProt Q01094). Kind of experiment: ATG_E2F_CIS: Attagene CIS-FACTORIAL HepG2 Assay for human E2F Transcription Factor 1 (AID 2282935). The note with it: HepG2 Attagene cis-reporter, E2F reporter RNA transcripts; actives raise or lower the signal. The method in brief: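 Liver-derived HepG2 cells expressing transfected promoter-driven reporter units received test chemical for 24 hours. Signal gains or losses were fitted bidirectionally against DMSO.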
Transcription factor E2F1 (Homo sapiens), sequence (Q01094 whole entry, looked up): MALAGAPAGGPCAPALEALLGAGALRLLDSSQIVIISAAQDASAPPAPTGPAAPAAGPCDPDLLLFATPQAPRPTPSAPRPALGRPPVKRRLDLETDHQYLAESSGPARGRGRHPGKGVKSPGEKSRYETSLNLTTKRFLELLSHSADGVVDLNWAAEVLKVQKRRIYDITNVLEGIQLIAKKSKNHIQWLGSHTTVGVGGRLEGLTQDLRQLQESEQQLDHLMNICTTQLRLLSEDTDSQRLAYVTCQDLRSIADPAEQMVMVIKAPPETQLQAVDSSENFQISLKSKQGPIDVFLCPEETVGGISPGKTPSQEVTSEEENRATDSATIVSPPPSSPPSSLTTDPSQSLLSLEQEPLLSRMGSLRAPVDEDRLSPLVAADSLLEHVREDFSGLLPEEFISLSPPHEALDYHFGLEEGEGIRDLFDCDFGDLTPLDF

Active and inactive are the calls of the source. The calls were made as follows: active = hit-call score of the fitted dose curve at least 0.9, where 1 is the maximum; inactive = score below 0.9.

Retinoic acid receptor alpha (Homo sapiens), sequence (P10276 whole entry, looked up): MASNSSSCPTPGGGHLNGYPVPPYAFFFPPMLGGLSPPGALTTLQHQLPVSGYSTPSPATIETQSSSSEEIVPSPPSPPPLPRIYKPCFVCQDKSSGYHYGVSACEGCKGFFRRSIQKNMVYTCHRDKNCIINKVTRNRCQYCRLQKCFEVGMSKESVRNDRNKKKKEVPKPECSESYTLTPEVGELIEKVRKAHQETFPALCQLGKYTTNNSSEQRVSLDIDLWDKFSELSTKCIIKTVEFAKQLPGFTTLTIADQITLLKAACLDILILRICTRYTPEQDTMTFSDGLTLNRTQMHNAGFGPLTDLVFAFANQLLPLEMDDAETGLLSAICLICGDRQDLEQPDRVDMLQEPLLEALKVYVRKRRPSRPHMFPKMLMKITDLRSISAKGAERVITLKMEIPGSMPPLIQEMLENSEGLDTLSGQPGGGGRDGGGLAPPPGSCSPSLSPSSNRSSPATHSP

For the compound `CCOC(=O)CN[C@@H](C(=O)N1CC[C@H]1C(=O)NCc1ccc(/C(N)=N/O)cc1)C1CCCCC1`, the compound was called inactive in experiment [1], in [2], in experiment [3], in experiment [4], in experiment [5] and in experiment [6]. In addition, the outcome in experiment [7], in experiment [8], in experiment [9] and in experiment [10] was inactive.
Consider `O=C(O)c1cccc(C(=O)O)n1`, for which the compound was called inactive in [1], in [2], in experiment [3], in experiment [4], in experiment [5] and in experiment [6]. In addition, the call in experiment [7], in experiment [8], in experiment [9] and in [10] was inactive.
As for `Oc1ccc(Cc2ccccc2O)cc1`, the result in experiment [1], in [2], in experiment [3], in [4], in experiment [5] and in [6] was inactive. For the same compound, the compound was classed as inactive in experiment [7], in experiment [8], in [9] and in experiment [10].
As to `Cc1cccc2c1ccc1ccccc12`, the compound was classed as inactive in experiment [1], in experiment [2], in [3], in experiment [4], in experiment [5] and in experiment [6]. Also, the compound was classed as inactive in experiment [7], in experiment [8], in experiment [9] and in [10].
For `O=C(F)C(F)(F)C(F)(F)C(F)(F)C(=O)F`, the call in experiment [1], in experiment [2], in [3], in experiment [4], in experiment [5] and in [6] was inactive. For the same compound, the compound was classed as inactive in [7], in [8], in experiment [9] and in experiment [10].
What is called AC50 is the midpoint of the concentration-response curve, whichever way the signal moves. For `O=C1c2ccccc2C(=O)c2c(O)c(O)cc(O)c21`, the call in experiment [1], in [2], in [4], in [7], in experiment [8] and in experiment [9] was inactive. Further, the compound was classed as inactive in experiment [10]. Moreover, the AC50 in experiment [3] was 27.3 µM (active); in experiment [5], 0.303 µM (active); in experiment [6], 19.8 µM (active).
As to `COc1ccc(C#N)cc1`, the call in experiment [1], in experiment [2], in experiment [3], in experiment [4], in [5] and in experiment [6] was inactive. Moreover, the compound was called inactive in experiment [7], in experiment [9] and in [10].
Turning to `Cc1cc(=O)oc2cc(O)ccc12`, the outcome in experiment [1], in experiment [2], in experiment [3], in experiment [4], in experiment [5] and in experiment [6] was inactive. Also, the compound was called inactive in experiment [7], in experiment [8] and in experiment [10].
Take `FC1(F)C=CC(F)(F)C1(F)F`: the outcome in experiment [1], in experiment [2], in [3], in experiment [4], in [5] and in experiment [6] was inactive. Also, the outcome in experiment [7], in experiment [8], in experiment [9] and in [10] was inactive.
As to `CC=O`, the compound was called inactive in [1], in [2], in experiment [3], in experiment [4], in [5] and in experiment [6]. In addition, the compound was called inactive in experiment [7], in [9] and in [10].
For the compound `COC(=O)CC(C(C)=O)C(=O)OC` (configuration not stated), the compound was called inactive in experiment [1], in [2], in experiment [3], in [4], in experiment [5] and in [6]. Besides, the call in experiment [7], in experiment [9] and in experiment [10] was inactive.
In the case of `CCO[Si](C)(C)OCC`, the call in experiment [1], in experiment [2], in [3], in [4], in [5] and in experiment [6] was inactive. The compound was called inactive in experiment [7], in experiment [9] and in experiment [10].
Take `CCCC=O`: the compound was called inactive in [1], in [2], in experiment [3], in experiment [4], in [5] and in [6]. Moreover, the compound was classed as inactive in experiment [7], in experiment [9] and in experiment [10].
Regarding `O=C(Nc1cccc([N+](=O)[O-])c1)c1cc2ccccc2cc1O`, the outcome in experiment [1], in [2], in [3], in experiment [4], in experiment [7] and in experiment [9] was inactive. Moreover, the AC50 in [5] was 0.411 µM (active); in [6], 2.31 µM (active); in experiment [8], 1.17 µM (active); in experiment [10] it was 2.35 µM (active).
Take `CCc1cccc(CC)c1N(COC)C(=O)CS(=O)(=O)O`: the call in experiment [1], in [2], in [3], in experiment [4], in experiment [5] and in experiment [6] was inactive. The outcome in [7], in experiment [9] and in [10] was inactive.
Consider `Cc1ccc(C)c(S(=O)(=O)O)c1`, for which the result in [1], in experiment [2], in experiment [3], in experiment [4], in experiment [5] and in experiment [6] was inactive. Further, the call in experiment [7], in experiment [8], in [9] and in experiment [10] was inactive.
With `OCCN1CN(CCO)CN(CCO)C1`, the AC50 in experiment [1] was 145 µM (active); in experiment [4], 63.4 µM (active); in experiment [7] it was 143 µM (active); in experiment [9], 144 µM (active). For the same compound, the result in [2], in experiment [3], in experiment [5], in experiment [6] and in [10] was inactive.
`C=COC(=O)C(C)(C)CCCCCC`: the result in [1], in experiment [2], in [4], in experiment [5], in experiment [6] and in experiment [7] was inactive. Moreover, the compound was called inactive in experiment [9] and in [10]. Also, the AC50 in experiment [3] is 159 µM (active).
For `NNc1nc(-c2ccc([N+](=O)[O-])cc2)cs1`, the result in [1], in [2], in experiment [3], in experiment [4], in [5] and in experiment [7] was inactive. The outcome in [9] and in [10] was inactive. The AC50 in experiment [6] was 10.6 µM (active).
Regarding `CCCCCCCCC1CCC(=O)O1` (configuration not stated), the compound was classed as inactive in [1], in experiment [2], in experiment [3], in [4], in experiment [5] and in [6]. Moreover, the compound was classed as inactive in experiment [7], in experiment [8], in experiment [9] and in [10].
Take `O=S(=O)(O)c1ccc2cc(O)ccc2c1`: the outcome in [1], in experiment [2], in experiment [3], in experiment [4], in experiment [5] and in experiment [6] was inactive. Further, the compound was called inactive in experiment [7], in experiment [9] and in [10].
For the compound `CCN(CCC#N)c1ccccc1`, the compound was classed as inactive in experiment [1], in experiment [2], in [3], in experiment [4], in experiment [5] and in experiment [6]. The call in [7], in [8], in experiment [9] and in experiment [10] was inactive.
In the case of `CCc1ccccc1O`, the compound was classed as inactive in [1], in experiment [2], in experiment [3], in [4], in experiment [6] and in experiment [7]. Besides, the compound was classed as inactive in experiment [9] and in experiment [10]. Besides, in [5], the half-maximal activity concentration (AC50) is 10.3 µM (active).
For `c1ccc2c(c1)CCC2`, the outcome in [1], in experiment [2], in experiment [3], in experiment [4], in experiment [5] and in [6] was inactive. The compound was classed as inactive in experiment [7], in [9] and in [10].
For `OCC(F)(F)C(F)(F)C(F)(F)C(F)(F)C(F)(F)C(F)(F)C(F)(F)C(F)(F)C(F)(F)C(F)(F)C(F)(F)F`, the outcome in experiment [1], in experiment [2], in experiment [3], in experiment [4], in experiment [5] and in experiment [6] was inactive. Further, the outcome in experiment [7], in [8], in [9] and in [10] was inactive.
